Bioassay records as filed in PubChem.
Tau fibril ThT = blocks human tau fibril formation measured by thioflavin T; P10636; recombinant tau K18 P301L, heparin-induced fibrillization, ThT fluorescence; Potency, µM (series often up to 57.4 µM), hits mostly inhibitors; hit rate 2.1% among 270,000; further: nearly all actives have a fitted effect of over 55% in size
Target sequence (P10636 561-689 P618L limits assumed): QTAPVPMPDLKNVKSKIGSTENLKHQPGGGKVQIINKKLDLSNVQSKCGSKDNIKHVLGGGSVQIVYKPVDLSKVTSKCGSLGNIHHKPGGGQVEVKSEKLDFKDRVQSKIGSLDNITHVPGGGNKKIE
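Heparin-induced (20 uM) aggregation of recombinant human K18 P301L tau, 15 uM unlabeled with 0.24 uM labeled, pH 7 acetate buffer, 6 hr at 37 C with compound. Fibrils quantified by 30 uM ThT fluorescence after 1 hr ambient incubation.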
Tau fluor cs = counter-screen for tau fibril formation inhibitors; tau K18 P301L (four-repeat tau fragment) Alexa594 fluorescence, heparin fibrillization; Potency, µM (titrated, usually from 57.7 µM); hit rate 0.93% among 280,000; further: nearly all actives have a fitted effect of over 55% in size
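Human K18 P301L tau (15 uM unlabeled plus 0.24 uM Alexa 594-labeled, final) in 100 mM sodium acetate pH 7 was mixed with compound and 20 uM heparin and incubated 6 hr at 37 C.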
Tau FP inhib = tau fibrillization inhibition (FP); P10636; hit rate 0.39% among 280,000; K18 P301L tau heparin fibrillization, Alexa594 FP, 6 h; Potency, µM (top dose mostly 57.7 µM), most hits filed as inhibitors; further: nearly all actives have a fitted effect of over 55% in size
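Read-out: fluorescence polarization of Alexa 594-labeled tau (0.24 uM), 555 nm excitation, 632 nm emission. Mixtures held 15 uM unlabeled K18 P301L, compound and 20 uM heparin, pH 7 acetate buffer, incubated 6 hr at 37 C.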
JMJD2E inh = blocks human JMJD2E demethylase activity; B2RXH2; JMJD2E catalytic domain, FDH-coupled NADH fluorescence (FDH is formaldehyde dehydrogenase); Potency, µM (series often up to 57.1 µM), actives largely listed as inhibitors; hit rate 1.6% among 230,000; active means well fitted inhibition curve with a large enough effect, not every such curve was filed as active; inconclusive means small, poorly fitted or top-dose-only effect, or another doubt; inactive means no such curve, though single readings can be large or run the other way; further: nearly all actives have a fitted effect of over 50% in size
Target sequence (B2RXH2 1-337 limits assumed): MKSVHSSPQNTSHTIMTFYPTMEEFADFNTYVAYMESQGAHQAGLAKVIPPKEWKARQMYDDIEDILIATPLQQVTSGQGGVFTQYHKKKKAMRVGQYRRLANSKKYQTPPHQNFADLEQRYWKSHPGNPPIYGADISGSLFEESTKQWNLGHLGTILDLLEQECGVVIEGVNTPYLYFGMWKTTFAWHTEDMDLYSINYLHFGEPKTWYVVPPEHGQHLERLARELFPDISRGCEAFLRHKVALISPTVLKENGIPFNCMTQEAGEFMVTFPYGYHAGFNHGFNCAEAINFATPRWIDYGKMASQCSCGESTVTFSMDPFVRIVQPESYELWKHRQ
TRb-SRC2 inh = inhibitors of human thyroid hormone receptor beta-SRC2 interaction; P10828; TRbeta-SRC2 peptide binding, fluorescence polarization; receptor liganded with 1 µM T3; Potency, µM (series often up to 106 µM), most hits filed as inhibitors; hit rate 0.065% among 280,000; AID 1469; further: nearly all actives have a fitted effect of over 50% in size
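Assay buffer: 20 mM Tris-HCl, 100 mM NaCl, 10% glycerol, 1 mM EDTA, 0.01% NP-40, 1 mM DTT, 1 uM T3, 5% DMSO; TRb LBD 0.6 uM, Texas Red SRC2 20 nM; FP after 5 hr.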
TexasRed fluor = counter-screen for TRb-SRC2 inhibitors: fluorescence interference | TRb/SRC2 Texas Red total fluorescence interference | Potency, µM (top dose mostly 106 µM) | hit rate 0.29% among 280,000 | AID 1479; active means well fitted curve in either direction with a large enough effect; inconclusive means small, poorly fitted or top-dose-only effect
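Human TRβ ligand-binding domain (0.6 uM) and Texas Red SRC2 peptide (20 nM) in Tris buffer with 1 uM T3 and 5% DMSO were incubated with pinned compound for 5 hr at ambient temperature. Total fluorescence was computed as S + 2P (555/632 nm).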
Numbers stand for hits; i = inactive; ? = inconclusive; nt = no result given; ! = a repeat was not active; [ ] = another dose, or the depositor's remark. Only some compounds are listed: those with a hit (about 3.5% of all), similar ones and a draw of the others. Unless noted, the call rests on the fitted dose curve; in most records, active means well fitted curve in the direction sought with a large enough effect; inconclusive means small, poorly fitted or top-dose-only effect, or another doubt; inactive means no such curve, though single readings can be large; an effect the other way counts as inactive or inconclusive.

SMILES | Tau fibril ThT | Tau fluor cs | Tau FP inhib | JMJD2E inh | TRb-SRC2 inh | TexasRed fluor
Cc1c(Nc2cc(N3CCOCC3)c3nonc3c2[N+](=O)[O-])c(=O)n(-c2ccccc2)n1C | i | i | i | i | i | i
c1ccc2c(c1)Cc1cc3cc4c(cc3nc1-2)OCO4 | 3.16µM | ? | i | ? | i | i
CC1(C)CC2(CC(c3ccccc3)Oc3cc(O)ccc32)NC(=S)N1 (stereo unspecified) | i | i | i | i | i | i
CCCC(=O)NC(=S)Nc1ccccc1F | i | i | i | i | i | i
Nc1[nH]n2c(=O)cc(-c3ccccc3)nc2c1N=Nc1ccccc1 | 5.01µM | ? | i | i | i | i
CC(=O)N(O)CCCCCNC(=O)CCC(=O)N(O)CCCCCNC(=O)CCC(=O)N(O)CCCCCN | i | i | i | 22µM | i | i
CC1=Nc2ccccc2/C1=C\c1nc(-c2ccccc2)oc1O | 5µM | 7.9µM[quencher] | ? | i | i | i
COc1ccnc(CSC(N)=Nc2ccc(F)cc2)c1 | 28µM | i | ? | ? | i | i
Cc1cc(C)cc(NC(=O)C2CCN(c3nccs3)CC2)c1 | i | i | i | i | i | i
Cc1ccc(O)c(N=Nc2ccccc2)n1 | 18µM | i | i | i | i | i
CC(=O)c1c(C)nc(Nc2nc(C)c3cc(C)ccc3n2)nc1C | i | i | i | ? | i | i
O=C(O)C(Cc1ccccc1)N1C(=O)/C(=C/C=C/c2ccco2)SC1=S (stereo unspecified) | 7.94µM | ? | ? | 7.94µM | i | ?
CC(=O)OCC1OC(c2ccc(C(C)=O)cc2)C=CC1OC(C)=O (stereo unspecified) | i[11.5 µM] | i[11.6 µM] | i[11.6 µM] | nt | i[11.2 µM] | i[11.2 µM]
CC(=O)N(c1ccc2oc(=O)sc2c1)S(=O)(=O)c1ccccc1 | ? | i | i | i | i | i
Brc1csc(/C=N/Nc2nc3ccccc3s2)c1 | ? | 7.9µM[quencher] | i | i | i | i
O=C(COC(=O)c1cccc(S(=O)(=O)N2CCOCC2)c1)Nc1ncc(C(F)(F)F)cc1Cl | i | i | i | i | i | i
CCOC(=O)c1c(C)oc2ncnc(N3CCN(c4ccc(C)cc4C)CC3)c12 | i | i | i | nt | i | i
COc1ccc2c(c1)C(=O)N(CCc1ccc(S(=O)(=O)NC(=O)NC3CCCCC3)cc1)C(=O)C2(C)C | nt | nt | nt | 7.9µM | i | i
CCN(CC)c1cc(C)c2cc(NC(=O)/C=C/c3cc(OC)c(OC)c(OC)c3)ccc2n1 | 4.47µM | ? | i | nt | i | i
COC(=O)c1cn(NC(=O)/C=C/c2cccc(OC)c2OC)c(=O)c2ccccc12 | ? | i | i | ? | i | i
Cc1ccc(NC(=O)c2ccc(CSc3ccccn3)cc2)c(O)c1 | ? | 17.8µM[quencher] | i | i | i | i
CC(/C=C1\SC(=S)N(C(C(=O)O)C(C)C)C1=O)=C\c1ccccc1 (stereo unspecified) | 22.4µM | i | i | i | i | i
Cc1cccc(N2C(=O)/C(=C/c3cccnc3)SC2=S)c1 | ? | i | i | i | i | i
CN1C(=S)N(c2cccnc2)C(=O)/C1=C\c1ccc(C(C)(C)C)cc1 | ? | i | i | i | i | i
N#Cc1c(NCc2ccccc2)ccnc1NCc1cccnc1 | i | i | i | i | i | i
SMILES | Tau fibril ThT | Tau fluor cs | Tau FP inhib | JMJD2E inh | TRb-SRC2 inh | TexasRed fluor
COc1cc(NS(=O)(=O)c2ccc(Nc3nc(-c4ccccc4)cs3)cc2)nc(OC)n1 | ? | 12.6µM[quencher] | ? | ? | i | i
CCn1c(C)cc(/C=C2/SC(=S)NC2=O)c1C | 13µM | i | i | i | i | i
CCOc1c(OC(C)=O)ccc(/C=C2\N=C(SCC)SC2=O)c1[N+](=O)[O-] | 14µM | 18µM[quencher] | ? | i | i | i
CC(=O)N[C@H](CC(C)C)C(=O)O | i | i | i | i | i | i
CCOc1cc(/C=N\Nc2ccc([N+](=O)[O-])cc2)ccc1OCC(=O)Nc1ccc(C)c(C)c1 | 2.2µM | ? | i | i | i | i
CCn1ncc(/C=C2/SC(=S)NC2=O)c1C | i | i | i | i | i | i
COC1=C(OC)C(=O)c2ccccc2C1=O | 13µM | i | ? | 11µM | i | i
Cc1ccc(Nc2nn3c(=O)c4cc5c(cc4nc3s2)OCO5)cc1Cl | ? | i | i | nt | i | i
O=S(=O)(Nc1cccc(Cl)c1)c1ccc2[nH]c3c(c2c1)CCCCCC3 | i | 8.9µM[quencher] | ? | nt | i | 126µM[quencher]
O=C(NCc1nc2ccccc2[nH]1)C1=C[C@H](C2CC2)C[C@H](OCCCCO)O1 | i | i | i | i | i | i
O=C(CN1CCCc2ccccc21)N/N=C/c1c(O)ccc2ccccc12 | ? | 14µM[quencher] | i | ? | i | i
COCC(=O)NCc1ccc2c(c1)cc(C)n2C | i | i | i | i | i | i
CCc1n(CC(O)COC2CCCCC2)c2ccccc2[n+]1C (stereo unspecified) | i | i | i | 10µM | i | i
CCOC(=O)C1CCN(C(=O)Cc2c(C(=O)O)n(CC)c3ccccc23)CC1 | i | i | i | i | i | i
Cc1[nH]c2ccccc2c1CCN(Cc1cccnc1)C(=S)Nc1ccc(F)cc1 | i | ? | i | i | i | i
Cc1ccc(-c2nnc(Nc3ccc(Cl)cc3)c3ccccc23)cc1S(=O)(=O)N1CCOCC1 | ? | ? | ? | nt | i | i
O=C(O)c1cc(N/N=C/C=C/c2ccccc2[N+](=O)[O-])ccc1Cl | 3.5µM | ? | i | i | i | i
O=C(Oc1ccccc1C(=O)O)c1ccccc1O | i | i | i | ? | i | i
C=CCN1C=C2C(=O)C(C)(OC(=O)CCC(=O)OC)C(=O)C(Br)=C2C=C1c1ccc(OC)cc1 (stereo unspecified) | 14µM! | i[11.6 µM] | ? | 7.9µM | i[11.2 µM] | i[11.2 µM]
Cc1cc(C)cc(NC(=O)Nc2ccc3nc(N4CCN(C)CC4)cc(C)c3c2)c1 | ? | 7.9µM[quencher] | ? | nt | i | ?
CC(=O)c1cccc(N(C(=O)c2cnccn2)C(C(=O)NCc2ccccc2)c2ccco2)c1 (stereo unspecified) | i | i | i | i | i | i
CCN1CCN(Cc2ccc(NC(=O)c3ccc(C)c(NC(=O)C(=O)c4c[nH]c5ccccc45)c3)cc2C(F)(F)F)CC1 | i | i | ? | i | i | i
O=C(/C=C/c1ccc2c(c1)OCO2)c1ccc[nH]1 | ? | i | i | i | i | i
Cc1cc(=O)oc2cc(Oc3ncccc3[N+](=O)[O-])ccc12 | i | i | i | ? | i | i
